PubChem BioAssay (Tox21)
Records with an inconclusive call do not appear. Where a call stands in place of a potency, no number is given. Unmarked numbers belong to inactive results. Calls of active or inactive are those of the source. The call rests on the fitted dose curve; in most records, active means well fitted activation curve with a large enough effect in the repeat runs; inconclusive means weak or mixed curves; inactive means flat fitted curve, though single readings scatter.

Test: A CellTox Green Cytotoxicity Assay to monitor cytotoxicity in HEK293 cells - 16 hour (AID 1224888); further: nearly all actives have a fitted effect of over 35% in size
Details: CellTox Green fluorescence; series mostly up to 76.8 µM; activity change: at the top concentration
Excerpt: National Center for Advancing Translational Sciences [NCATS]
NIH Chemical Genomics Center [NCGC]
U.S. Environmental Protection Agency [EPA]
National Institutes of Environmental Health Sciences [NIEHS]
National Toxicology Program [NTP]
Cell-based models are critical for drug discovery. Determining the natural cytotoxic effects resulting from test compounds is an essential research activity. A CellTox Green Cytotoxicity Assay to monitor cytotoxicity in real time of continues cell culture during 40 hours of the compound treatment was used to screen Tox21 10K library compounds in Hek293 cells. CellTox Green Cytotoxicity Assay is a nonlytic, homogeneous, biofluorescent method to measure cytotoxicity in cell culture after experimental manipulation. The assay system uses a proprietary asymmetric cyanine dye that is excluded from viable cells but preferentially stains the dead cell's DNA. […] Viable cells produce no appreciable increases in fluorescence. Therefore, the fluorescence signal produced by the binding interaction with dead cell DNA is proportional to cytotoxicity.
The mixture of Hek293 cell suspension and reagents were dispensed at 600cells/6 ul/well in 1536-well tissue culture treated black solid bottom plates using a Multidrop dispenser. After the assay plates were incubated at a 37 C/5% CO2 incubator for 5 hours, 23 nL of compounds dissolved in DMSO, positive and negative controls was transferred to the assay plate by a pintool work station. The plates were incubated at 37 C for 40 hours. The fluorescence intensity were measured at 0h, 8h, 16h, 24h, 32h and 40h time points using ViewLux plate reader during compound treatment.

Row | Compound | Potency | activity change
1 | CC(CCl)OP(=O)(OC(C)CCl)OC(C)CCl (stereo not given) | inactive | 
2 | COc1ccc(CCC(C)=O)cc1 | inactive | 
3 | O=C(O)c1cc2ccccc2cc1O | inactive | 
4 | CC(=O)OCCOC(C)=O | inactive | 
5 | CC(C)=CCl | inactive | 
6 | CN/C(=C\[N+](=O)[O-])NCCSCc1csc(CN(C)C)n1 | inactive | 
7 | CCCCOC(=O)c1ccc(N)cc1 | inactive | 
8 | N[C@H](Cc1c[nH]c2ccccc12)C(=O)O | inactive | 
9 | C=CC(=O)OCCC(=O)O | inactive | 
10 | O=C(O)/C=C/C(=O)O | inactive | 
11 | CCCCCCC=O | inactive | 
12 | O=C(O)c1ccccc1C(=O)O | inactive | 
13 | COc1ccc(OC)cc1 | inactive | 
14 | CC(=O)OC1CC(C)OC(C)O1 (stereo not given) | inactive | 
15 | CCCCCCCCCCN | inactive | 
16 | OC1C(O)C(O)C(O)C(O)C1O (stereo not given) | inactive | 
17 | NCCNCCN | inactive | 
18 | NC(=S)NNC(N)=S | inactive | 
19 | C=C(C)CNCC | inactive | 
20 | Cc1ccc2ncccc2c1 | inactive | 

Row | Compound | Potency | activity change
21 | Nc1ccc(Cl)c(N)c1 | inactive | 
22 | CC(C)CC(C)O (stereo not given) | inactive | 
23 | CC(C)(C)c1cc(Cc2cc(C(C)(C)C)c(O)c(C(C)(C)C)c2)cc(C(C)(C)C)c1O | inactive | 
24 | CC1(C)CC(N)CC(C)(CN)C1 (stereo not given) | inactive | 
25 | OCc1cccc(Oc2ccccc2)c1 | inactive | 
26 | CC(=O)CCC=C(C)C | inactive | 
27 | CC(=O)CC(C)(C)O | inactive | 
28 | CC1(C)S[C@@H]2[C@H](NC(=O)COc3ccccc3)C(=O)N2[C@H]1C(=O)O |  | 15.2%
29 | CCCCC(C=O)CC (stereo not given) | inactive | 
30 | C=CCCCCCCCCC(=O)O | inactive | 
31 | CC(C)CCCCCCCOC(=O)CCCCC(=O)OCCCCCCCC(C)C | inactive | 
32 | CC(CCO)CC(C)(C)C (stereo not given) | inactive | 
33 | CC1(C)OC[C@@H]2O[C@@]3(C(=O)O)OC(C)(C)O[C@H]3[C@@H]2O1 | inactive | 
34 | CCCOC(=O)c1ccccc1 | inactive | 
35 | C=C(C)[C@H]1CC=C(C)C(=O)C1 | inactive | 
36 | CCOCC(=O)O | inactive | 
37 | O=C(O)CCCCCCCCC(=O)O | inactive | 
38 | NCCN1CCNCC1 | inactive | 
39 | CCCCCCCCCCCCCCCC(=O)OC(C)C | inactive | 
40 | C=CC(C)CCCC(C)(C)O (stereo not given) | inactive | 
